Consider 19 compounds from PubChem BioAssay (Tox21).

Records with an inconclusive call do not appear. Calls of active or inactive are those of the source. Unless noted, calls follow the shape of the dose curve; as a rule, active = well fitted curve in the direction sought with a large enough effect in the repeat runs; inconclusive = weak or mixed curves; inactive = no such curve, though single readings can be large; an effect the other way counts as inactive or inconclusive.

Experiment [1] concerns the target Acetylcholinesterase (Homo sapiens) (UniProt P22303). Briefly: Acetylcholinesterase (AChE) small molecule antagonists: enzyme-based qHTS assay (AID 1347397; calls by dose curve; also: nearly all actives have a fitted effect of over 55% in size). The note with it: Potency: AChE enzyme activity inhibition; series mostly up to 115 µM. In short, it runs like this: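 First, recombinant human AChE (50 mU/mL as dispensed) received test compound or DMSO. Second, plates stood 30 min at room temperature. Third, DTNB and acetylthiocholine were added, followed by 10 min at room temperature and colorimetric detection.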

Experiment [2] has the same target. The experiment in a line: Acetylcholinesterase (AChE) small molecule antagonists: enzyme-based qHTS assay with human liver microsomes (AID 1347399; calls by dose curve; also: nearly all actives have a fitted effect of over 60% in size; also: potency is read from the fitted curve at half-maximal effect). The note with it: Potency: qHTS inhibition; series mostly up to 115 µM. In short, it runs like this:
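Recombinant human AChE (50 mU/mL in the enzyme mix) and human liver microsomes (0.25 mg/mL final) were preincubated with compound and NADPH (0.25 mg/mL final) for 30 min at 37 C. Acetylthiocholine/DTNB was then added; thiocholine was read colorimetrically after 10 min at room temperature.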
(In general: qHTS replaces the single test concentration by a dilution series.)

The target of experiment [3] is Cytochrome P450 2D6 (Homo sapiens) (UniProt P10635). The experiment in a line: Cytochrome P450 Family 2 Subfamily D Member 6 (CYP2D6) small molecule antagonists: luciferase reporter qHTS assay (AID 1671196). Also: nearly all actives have a fitted effect of over 50% in size. Also: potency is read from the fitted curve at half-maximal effect. Particulars: P450-Glo CYP2D6 enzyme assay, luciferin luminescence, 1 h; series mostly up to 115 µM. The procedure, abridged: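 CYP2D6 activity was followed as luminescence from its luciferin product after a 1 h NADPH-driven reaction at room temperature. Enzyme-substrate mix and compound were pre-incubated for 10 min, and the signal was read 20 min after adding detection reagent.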
Chain of Cytochrome P450 2D6 (Homo sapiens) (P10635 whole entry, looked up): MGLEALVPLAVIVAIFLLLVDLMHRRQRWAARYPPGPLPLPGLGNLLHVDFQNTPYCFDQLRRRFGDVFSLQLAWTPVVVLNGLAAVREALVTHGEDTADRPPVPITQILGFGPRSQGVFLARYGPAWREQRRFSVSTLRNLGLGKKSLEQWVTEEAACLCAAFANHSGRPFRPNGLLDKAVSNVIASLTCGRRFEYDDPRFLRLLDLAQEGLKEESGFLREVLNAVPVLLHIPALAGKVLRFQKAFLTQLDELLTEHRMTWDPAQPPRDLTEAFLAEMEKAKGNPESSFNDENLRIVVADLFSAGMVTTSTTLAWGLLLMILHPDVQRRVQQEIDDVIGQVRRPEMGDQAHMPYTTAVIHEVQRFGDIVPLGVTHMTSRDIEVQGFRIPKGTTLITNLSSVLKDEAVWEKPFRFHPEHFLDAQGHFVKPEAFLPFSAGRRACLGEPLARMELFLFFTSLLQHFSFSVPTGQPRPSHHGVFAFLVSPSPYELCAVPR
A general note: Reporter assays use an easily measured gene product as a stand-in for the process of interest.

Experiment [4] addresses Cytochrome P450 2C19 (Homo sapiens) (UniProt P33261). The experiment in a line: Cytochrome P450 Family 2 Subfamily C Member 19 (CYP2C19) small molecule antagonists: luciferase reporter qHTS assay (AID 1671197). Also: nearly all actives have a fitted effect of over 65% in size. Also: potency is read from the fitted curve at half-maximal effect. The note with it: P450-Glo CYP2C19 enzyme, luciferin luminescence, 1 h; series mostly up to 115 µM. In short, it runs like this:
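Quantitative high-throughput screen of the Tox21 library using CYP2C19 with proluciferin substrate. Reaction: NADPH regeneration, 37C, 1 h, after 10 min compound preincubation at room temperature. Readout: luminescence.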

In experiment [5] the target is Voltage-gated inwardly rectifying potassium channel KCNH2 (Homo sapiens) (UniProt Q12809). Briefly: Human Ether-a-go-go-Related Gene (hERG) channel small molecule antagonists: fluorescence cell-based qHTS assay (AID 1671200). Also: nearly all actives have a fitted effect of over 50% in size. Also: potency is read from the fitted curve at half-maximal effect. Particulars: hERG-U2OS cells, FluxOR thallium flux fluorescence; series mostly up to 76.8 µM. The procedure, abridged: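 First, 1000 cells per well are seeded and cultured overnight at 37 C. Next, FluxOR II dye is loaded for 1 h at room temperature, protected from light. After 10 more minutes, stimulus is added and fluorescence is read.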
Chain of Voltage-gated inwardly rectifying potassium channel KCNH2 (Homo sapiens) (Q12809 whole entry, looked up): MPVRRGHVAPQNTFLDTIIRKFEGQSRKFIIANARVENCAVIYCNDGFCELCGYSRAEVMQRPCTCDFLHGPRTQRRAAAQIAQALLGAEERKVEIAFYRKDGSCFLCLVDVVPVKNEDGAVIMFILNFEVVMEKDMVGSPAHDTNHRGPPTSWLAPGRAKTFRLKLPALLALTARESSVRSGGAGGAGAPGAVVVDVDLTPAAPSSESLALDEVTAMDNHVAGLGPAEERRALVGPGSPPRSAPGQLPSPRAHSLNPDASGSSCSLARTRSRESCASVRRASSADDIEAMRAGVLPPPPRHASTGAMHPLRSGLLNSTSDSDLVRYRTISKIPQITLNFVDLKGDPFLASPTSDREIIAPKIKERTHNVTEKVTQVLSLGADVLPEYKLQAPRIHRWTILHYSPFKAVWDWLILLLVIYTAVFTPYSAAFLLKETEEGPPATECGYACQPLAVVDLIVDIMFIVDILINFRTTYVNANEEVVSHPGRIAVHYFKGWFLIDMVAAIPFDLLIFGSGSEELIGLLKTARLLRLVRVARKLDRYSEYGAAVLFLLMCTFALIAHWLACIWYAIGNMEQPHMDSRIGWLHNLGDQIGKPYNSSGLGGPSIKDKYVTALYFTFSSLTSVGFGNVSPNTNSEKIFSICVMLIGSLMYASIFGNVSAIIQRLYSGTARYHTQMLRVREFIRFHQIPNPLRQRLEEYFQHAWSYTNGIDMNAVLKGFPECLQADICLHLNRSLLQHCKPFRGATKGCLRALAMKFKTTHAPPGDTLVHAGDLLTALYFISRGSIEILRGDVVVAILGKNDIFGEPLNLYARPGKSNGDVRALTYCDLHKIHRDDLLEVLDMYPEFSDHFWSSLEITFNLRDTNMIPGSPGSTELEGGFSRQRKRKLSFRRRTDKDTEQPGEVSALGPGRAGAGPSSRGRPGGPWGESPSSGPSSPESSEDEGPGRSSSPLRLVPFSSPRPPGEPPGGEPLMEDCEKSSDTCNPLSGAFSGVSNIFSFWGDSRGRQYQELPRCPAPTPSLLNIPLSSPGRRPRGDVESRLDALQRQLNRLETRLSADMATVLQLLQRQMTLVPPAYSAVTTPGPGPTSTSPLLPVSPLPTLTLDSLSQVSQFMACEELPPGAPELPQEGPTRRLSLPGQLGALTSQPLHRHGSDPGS
On the technique in general: Block of hERG is tested as a sign of cardiac risk.

The target in experiment [6] is Cytochrome P450 3A4 (Homo sapiens) (UniProt P08684). Briefly: Cytochrome P450 Family 3 Subfamily A Member 4 (CYP3A4) small molecule antagonists: luciferase reporter qHTS assay (AID 1671201). Also: nearly all actives have a fitted effect of over 50% in size. Also: potency is read from the fitted curve at half-maximal effect. The note with it: P450-Glo CYP3A4 enzyme, luciferin luminescence, 1 h; series mostly up to 115 µM. In short, it runs like this:
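Enzyme and proluciferin substrate are mixed with test chemicals for 10 min, then NADPH regeneration system drives turnover for 1 h at room temperature. A detection reagent halts the reaction; luminescence after 20 min gives relative activity.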

The target of experiment [7] is Acetylcholinesterase (Homo sapiens) (UniProt P22303). Briefly: Acetylcholinesterase (AChE) small molecule antagonists: fluorescence cell-based qHTS assay (AID 1347398; calls by dose curve; also: nearly all actives have a fitted effect of over 50% in size; also: potency is read from the fitted curve at half-maximal effect). Particulars: SH-SY5Y cells; Potency: AChE activity; series mostly up to 115 µM. In short, it runs like this:
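Homogeneous quantitative HTS format. SH-SY5Y cells seeded at 2,000 per well settle overnight at 37 C. Compound pretreatment runs 30 min (37 C, 5% CO2); substrate/probe mix then reacts 40 min at RT before reading 490/520 nm.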

The target in experiment [8] is Cytochrome P450 1A2 (Homo sapiens) (UniProt P05177). Briefly: Cytochrome P450 Family 1 Subfamily A Member 2 (CYP1A2) small molecule antagonists: luciferase reporter qHTS assay (AID 1671199). Also: nearly all actives have a fitted effect of over 50% in size. Also: potency is read from the fitted curve at half-maximal effect. Particulars: P450-Glo CYP1A2 enzyme, luciferin luminescence, 1 h; series mostly up to 115 µM. The procedure, abridged:
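Luminescence from luciferin formed by CYP1A2 from a proluciferin substrate, read 20 min after detection reagent. Compound was pre-incubated 10 min with enzyme-substrate, and reaction started with NADPH regeneration solution for 1 h at room temperature; furafylline control.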

The target of experiment [9] is Cytochrome P450 2C9 (Homo sapiens) (UniProt P11712). Briefly: Cytochrome P450 Family 2 Subfamily C Member 9 (CYP2C9) small molecule antagonists: luciferase reporter qHTS assay (AID 1671198). Also: nearly all actives have a fitted effect of over 50% in size. Also: potency is read from the fitted curve at half-maximal effect. The note with it: P450-Glo CYP2C9 enzyme assay, luciferin luminescence; series mostly up to 115 µM. In short, it runs like this:
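Enzyme-substrate mix preincubated with compound 10 min at room temperature; reaction started with NADPH regeneration solution, 1 h 37C. Luminescent luciferin product read after 20 min detection reagent.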

Chain of Cytochrome P450 3A4 (Homo sapiens) (P08684 whole entry, looked up): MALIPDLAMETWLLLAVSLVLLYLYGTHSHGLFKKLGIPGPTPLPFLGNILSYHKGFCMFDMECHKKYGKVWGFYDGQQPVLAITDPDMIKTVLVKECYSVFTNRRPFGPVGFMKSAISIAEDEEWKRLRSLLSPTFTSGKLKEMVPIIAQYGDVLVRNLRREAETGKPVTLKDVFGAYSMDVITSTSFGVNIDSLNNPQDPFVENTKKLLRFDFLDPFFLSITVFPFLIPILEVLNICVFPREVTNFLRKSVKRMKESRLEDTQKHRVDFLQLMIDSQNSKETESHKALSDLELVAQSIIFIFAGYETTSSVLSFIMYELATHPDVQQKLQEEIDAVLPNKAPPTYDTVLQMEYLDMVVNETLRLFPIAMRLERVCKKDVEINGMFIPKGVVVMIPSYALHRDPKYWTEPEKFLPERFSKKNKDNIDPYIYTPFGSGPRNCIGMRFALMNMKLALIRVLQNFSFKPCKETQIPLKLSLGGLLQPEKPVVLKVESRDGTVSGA
Chain of Cytochrome P450 1A2 (Homo sapiens) (P05177 whole entry, looked up): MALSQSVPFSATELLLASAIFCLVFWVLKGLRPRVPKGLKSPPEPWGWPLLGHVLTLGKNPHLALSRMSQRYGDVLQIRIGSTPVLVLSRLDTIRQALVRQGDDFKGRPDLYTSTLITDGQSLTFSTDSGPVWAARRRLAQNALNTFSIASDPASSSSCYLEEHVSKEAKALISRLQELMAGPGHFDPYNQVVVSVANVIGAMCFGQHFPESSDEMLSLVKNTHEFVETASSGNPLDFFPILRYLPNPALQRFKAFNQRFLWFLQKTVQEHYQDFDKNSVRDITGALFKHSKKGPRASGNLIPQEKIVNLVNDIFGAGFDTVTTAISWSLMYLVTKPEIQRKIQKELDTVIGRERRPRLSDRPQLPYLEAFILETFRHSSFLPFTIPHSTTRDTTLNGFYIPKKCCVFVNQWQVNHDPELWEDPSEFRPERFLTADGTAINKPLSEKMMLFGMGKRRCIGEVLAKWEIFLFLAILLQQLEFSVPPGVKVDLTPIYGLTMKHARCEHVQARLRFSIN
Chain of Cytochrome P450 2C19 (Homo sapiens) (P33261 whole entry, looked up): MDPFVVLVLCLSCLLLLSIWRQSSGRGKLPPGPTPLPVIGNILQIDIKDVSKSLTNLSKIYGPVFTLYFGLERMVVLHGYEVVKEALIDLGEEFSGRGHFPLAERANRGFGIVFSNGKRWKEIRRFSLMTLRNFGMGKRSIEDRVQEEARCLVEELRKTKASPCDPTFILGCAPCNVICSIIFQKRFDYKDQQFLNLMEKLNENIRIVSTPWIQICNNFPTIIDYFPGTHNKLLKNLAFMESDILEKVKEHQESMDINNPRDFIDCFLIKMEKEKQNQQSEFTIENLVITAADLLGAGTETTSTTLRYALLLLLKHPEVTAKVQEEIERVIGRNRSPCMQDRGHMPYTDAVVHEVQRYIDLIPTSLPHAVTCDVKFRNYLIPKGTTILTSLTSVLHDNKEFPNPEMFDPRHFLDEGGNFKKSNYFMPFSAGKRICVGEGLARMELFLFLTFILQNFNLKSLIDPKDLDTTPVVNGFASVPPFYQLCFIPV
Chain of Acetylcholinesterase (Homo sapiens) (P22303 whole entry, looked up): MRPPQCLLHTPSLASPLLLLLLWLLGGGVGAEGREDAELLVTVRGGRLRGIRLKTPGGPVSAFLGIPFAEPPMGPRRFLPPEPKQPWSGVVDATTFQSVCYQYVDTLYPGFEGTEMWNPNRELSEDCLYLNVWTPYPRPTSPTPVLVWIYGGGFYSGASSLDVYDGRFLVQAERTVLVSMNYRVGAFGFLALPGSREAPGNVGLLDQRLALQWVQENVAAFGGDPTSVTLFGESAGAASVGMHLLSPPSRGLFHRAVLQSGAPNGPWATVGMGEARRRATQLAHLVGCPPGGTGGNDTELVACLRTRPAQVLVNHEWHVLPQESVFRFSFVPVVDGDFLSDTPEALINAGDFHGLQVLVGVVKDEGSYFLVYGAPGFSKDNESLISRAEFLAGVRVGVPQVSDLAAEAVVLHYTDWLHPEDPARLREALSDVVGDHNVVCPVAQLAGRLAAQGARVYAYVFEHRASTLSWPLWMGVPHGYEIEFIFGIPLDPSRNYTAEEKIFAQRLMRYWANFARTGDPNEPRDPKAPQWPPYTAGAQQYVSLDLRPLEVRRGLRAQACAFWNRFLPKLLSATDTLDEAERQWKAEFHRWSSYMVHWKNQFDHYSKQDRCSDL
Chain of Cytochrome P450 2C9 (Homo sapiens) (P11712 whole entry, looked up): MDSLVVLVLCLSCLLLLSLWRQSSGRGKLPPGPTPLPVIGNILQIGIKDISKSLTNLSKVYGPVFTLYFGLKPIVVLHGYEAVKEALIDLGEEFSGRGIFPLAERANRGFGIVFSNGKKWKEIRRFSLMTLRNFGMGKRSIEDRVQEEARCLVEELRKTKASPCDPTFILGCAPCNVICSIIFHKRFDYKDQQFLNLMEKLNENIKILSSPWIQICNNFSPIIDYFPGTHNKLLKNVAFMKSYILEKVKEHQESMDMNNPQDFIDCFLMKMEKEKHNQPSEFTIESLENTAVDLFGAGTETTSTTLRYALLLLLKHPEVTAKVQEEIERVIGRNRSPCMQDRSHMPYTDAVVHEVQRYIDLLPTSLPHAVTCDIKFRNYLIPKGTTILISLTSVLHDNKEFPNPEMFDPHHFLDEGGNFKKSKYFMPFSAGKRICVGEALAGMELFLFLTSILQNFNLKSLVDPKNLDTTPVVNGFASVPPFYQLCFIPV

In the case of `CCOCCOC(C)=O`, the Potency result in experiment [1], in [2], in experiment [5] and in [6] was “inactive” in each case. Further, the Potency in [3] is 71 µM (active); in experiment [4], 79.6 µM (active).

With `O=c1ssc(Cl)c1Cl`, the Potency result in [7] and in experiment [2] was “inactive” in each case. The Potency in experiment [3] is 63.3 µM (active); in experiment [8] it was 35.6 µM (active); in experiment [6] it was 63.3 µM (active).

For the compound `OC(Cc1ccccc1Cl)(Cn1cncn1)C1(Cl)CC1` (stereo unspecified), the Potency result in [7], in experiment [2] and in [5] was “inactive” in each case. The Potency in [4] was 1.26 µM (active); in [9], 2 µM (active); in experiment [8], 0.796 µM (active); in [6], 0.2 µM (active).

With `CCCSP(=O)(OCC)SCCC`, the Potency entry in experiment [5] is “inactive”.

Turning to `CCc1ccccc1C`, the Potency entry in [7], in experiment [2], in [4], in experiment [9], in experiment [8] and in [5] was “inactive” throughout. Also, in experiment [6], the Potency result is “inactive”.

Turning to `CN(C)S(=O)(=O)N(SC(F)(Cl)Cl)c1ccccc1`, the Potency in [7] was 35.6 µM (active); in experiment [2] it was 71 µM (active); in [4] it was 11.2 µM (active); in experiment [9] it was 3.56 µM (active).

For `ClCc1ccccc1CCl`, the Potency entry in experiment [7], in experiment [2], in experiment [4], in experiment [9], in experiment [5] and in experiment [6] was “inactive” throughout.

With `FC(F)(F)c1cccc(C2=CCN(CCc3ccc4ccccc4c3)CC2)c1`, the Potency result in experiment [4], in experiment [9] and in experiment [6] was “inactive” in each case. Besides, the Potency in experiment [5] is 1.69 µM (active).

As for `CC(C)[C@H](C(=O)O[C@H](C#N)c1cccc(Oc2ccccc2)c1)c1ccc(Cl)cc1`, the Potency result in experiment [7], in experiment [2], in experiment [5] and in [6] was “inactive” each time. Also, the Potency in experiment [4] was 7.96 µM (active); in experiment [9], 5.63 µM (active).

For `[Hg+2].[I-].[I-]`, the Potency was 28.3 µM (active) in [7]; 2 µM (active) in [3]; 1.42 µM (active) in [4]; 0.564 µM (active) in experiment [9]; 3.56 µM (active) in experiment [8]. In experiment [5], the Potency entry is “inactive”.

Regarding `Cc1ccc(OP(=O)(Oc2ccccc2)Oc2ccccc2)cc1`, the Potency in [4] was 3.22 µM (active); in experiment [9], 6.42 µM (active); in [8] it was 11.4 µM (active); in experiment [5] it was 24.9 µM (active). Also, in experiment [6], the Potency result is “inactive”.

`O=C(O)COc1nc(Cl)c(Cl)cc1Cl`: the Potency result in experiment [7], in experiment [2] and in experiment [5] was “inactive” in each case. Besides, the Potency in experiment [9] was 51.5 µM (active).

Turning to `COc1cccc(C(=O)CCN[C@@H](C)[C@H](O)c2ccccc2)c1`, the values for the Potency in experiment [4], in experiment [9] and in experiment [8] were 21.9 µM (active), 27.5 µM (active) and 24.5 µM (active), respectively. In addition, in experiment [5], the Potency entry is “inactive”.

In the case of `CS(=O)(=O)c1ccc(C(=O)C2C(=O)CCCC2=O)c([N+](=O)[O-])c1`, the Potency result in [2] and in experiment [5] was “inactive” throughout. For the same compound, the Potency is 72.3 µM (active) in experiment [4], 31.4 µM (active) in [9] and 50.3 µM (active) in [8].

For the compound `CSCCCN=C=S`, the Potency result in [7], in [2], in experiment [8] and in [6] was “inactive” each time. In addition, the Potency in [4] is 71 µM (active).

In the case of `CC[C@H]1C[C@@H]2C[C@H]3c4[nH]c5ccc(OC)cc5c4CCN(C2)[C@@H]13`, in experiment [2], the Potency entry was “inactive”. Also, the Potency was 0.698 µM (active) in experiment [3] and 44.1 µM (active) in experiment [8].

In the case of `COc1cccc2c1C(=O)c1c(O)c3c(c(O)c1C2=O)C[C@@](O)(C(=O)CO)CC3OC1CC(N2CCOC(OC)C2)C(O)C(C)O1` (stereo partly specified), the values for the Potency in experiment [7] and in [9] were 11 µM (active) and 4.36 µM (active), respectively. For the same compound, the Potency entry in experiment [2], in experiment [8] and in [5] was “inactive” each time.

Take `N#CCCC(Br)(C#N)CBr` (stereo unspecified): the Potency entry in experiment [7], in [3] and in experiment [6] was “inactive” throughout. Besides, the Potency in experiment [4] was 11.2 µM (active); in experiment [9], 8.94 µM (active); in [8], 15.9 µM (active); in experiment [5], 27.5 µM (active).

Consider `CCc1nn(C)c(C(=O)NCc2ccc(C(C)(C)C)cc2)c1Cl`, for which the Potency entry in experiment [7], in experiment [2] and in experiment [6] was “inactive” in each case. The Potency in experiment [4] is 6.33 µM (active); in experiment [9], 17.8 µM (active); in [5], 21.9 µM (active).
